Compounds with a hit are over-represented: about 7.4% of the library has one in this group of screens.
M1 ag: M1 muscarinic receptor agonists, primary screen, CHO-M1 cells, Fluo-4 calcium, agonist mode; Fluo-4 calcium fluorescence; stronger effect = higher value; B-score at 10 µM; 64,000 tested, 3% active;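 active = fluorescence rise, raw or as B-score row- and column-corrected plate score, outside the 99.7% band of its plate's samples, either direction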
M1 antag: antagonists of rat M1 muscarinic receptor. B-score at 10 µM. Muscarinic acetylcholine receptor M1 (Rattus norvegicus), P08482. 64,000 tested, 3.4% active. AID 628, 2007. CHO-M1 cells, Fluo-4 calcium, ACh EC80 antagonist mode; stronger effect = lower value;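 active = calcium fluorescence response, raw or row-and-column corrected B-score, differing from the plate sample mean either way at a set confidence level, mostly lower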
Target sequence (P08482 whole entry, looked up): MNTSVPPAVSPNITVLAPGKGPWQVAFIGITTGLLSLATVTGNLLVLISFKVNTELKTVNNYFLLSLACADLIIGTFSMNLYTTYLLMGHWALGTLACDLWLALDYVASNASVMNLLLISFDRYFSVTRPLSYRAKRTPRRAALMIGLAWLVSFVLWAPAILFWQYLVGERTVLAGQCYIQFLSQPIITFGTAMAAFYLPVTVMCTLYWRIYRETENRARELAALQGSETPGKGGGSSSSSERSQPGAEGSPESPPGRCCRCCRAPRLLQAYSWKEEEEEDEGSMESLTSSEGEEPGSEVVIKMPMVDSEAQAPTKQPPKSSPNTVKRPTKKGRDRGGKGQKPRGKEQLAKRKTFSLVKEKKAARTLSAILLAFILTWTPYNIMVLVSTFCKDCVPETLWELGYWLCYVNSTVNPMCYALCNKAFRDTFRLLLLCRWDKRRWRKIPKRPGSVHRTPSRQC
hDAT+cocaine: changed hDAT dopamine uptake under cocaine IC80, either direction, primary screen, cocaine antagonist project, cell-based, LLC-PK1 hDAT, [14C]-dopamine uptake, MLSMR | B-score at 10 µM | 110,000 tested, 1.3% active | Sodium-dependent dopamine transporter (Homo sapiens), Q01959 | AID 449768, 2010 | LLC-PK1 hDAT cells, [14C]-dopamine uptake with cocaine IC80; actives deviate in either direction;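 active = Z score or B-score, a plate-position-corrected score, falls beyond the plate's 99.7% confidence bounds, in either direction; inactive = both scores lie inside the 99.7% bounds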;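 also: scored against the spread of the other compound wells on the same plate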
FXIIa inh mix: human factor XIIa inhibitors, primary screen, biochemical, pooled compound mixtures, fluorogenic substrate | Coagulation factor XII (Homo sapiens), P00748 | purified FXIIa | inhibition, % at 5 µM | 62,000 tested, 0.2% active;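 also: 0% = enzyme without compound and 100% = no enzyme blank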
FXIa mix inh: FXIa protease inhibitors in compound pools, primary screen, biochemical, 10-compound mixtures | inhibition, % at 5 µM | purified FXIa, fluorogenic substrate, pooled mixtures | 62,000 tested, 0.19% active | AID 680, 2007 | Coagulation factor XI (Homo sapiens), P03951;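 also: each value is inhibition by a whole ten-compound pool holding the compound; 0% = enzyme with no mixture and 100% = wells lacking enzyme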
D1 mod: D1 CRE-luciferase signal change, two-sided – cell-based, HEK293 D1, dopamine EC30, D1 allosteric modulator project, primary screen; D(1A) dopamine receptor (Homo sapiens), P21728; dopamine EC30 potentiation; actives deviate in either direction; B-score at 10 µM; 58,000 tested, 5.9% active; AID 641, 2007;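 active = luminescence count or its row- and column-corrected plate score outside the 99.7% band of the plate's sample wells, on either side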
M1 ag confirm: rat M1 muscarinic receptor agonists, confirmation, CHO-M1 cells, Fluo-4 calcium, duplicate retest; AID 1488, 2009; 1,700 tested, 19% active; Fluo-4 calcium fluorescence, agonist mode; actives lie on both sides; shares compounds with M1 ag; fluorescence change (max-min) at 10 µM;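 active = fluorescence change differs from the solvent-only DMSO control mean at a set confidence level in both duplicate runs; inconclusive = differs from solvent-only control mean in just one of two runs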;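 also: an EC20 dose of acetylcholine follows compound addition during the same imaging run; raw fluorescence intensity difference in instrument units with no normalization to controls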
M4 ag counter: agonist activity at rat M4 receptor, confirmation, counter-screen for M1 allosteric modulator project, cell-based, agonist mode | shares compounds with M1 ag | CHO M4/Gqi5 cells, Fluo-4 calcium fluorescence; actives lie on both sides | fluorescence change (max-min) at 10 µM | 1,700 tested, 9% active | AID 1741, 2009;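 active = fluorescence change differing from the plate's solvent-only control wells at 99.7% confidence in both duplicates, whether higher or lower; inconclusive = differs from solvent controls in only one of two duplicates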
An asterisk follows results filed as active; u = inconclusive; x = no result given. Rule as the data show it, unless noted: active = inhibition above about 20% (passing the limit was not always enough); inactive = the rest.

SMILES | M1 ag | M1 antag | hDAT+cocaine | FXIIa inh mix | FXIa mix inh | D1 mod | M1 ag confirm | M4 ag counter
COc1ccc(CNn2c(C)nc3ccccc3c2=O)cc1 | 5.6* | -0.51 | 0.045 | -13 | 0 | x | -8.3 | -17
Cn1c(SCC(=O)NCCNC(=O)CSc2nnc(C(F)(F)F)n2C)nnc1C(F)(F)F | x | x | -0.57 | x | x | x | x | x
Cn1cnnc1Sc1nc2ccccc2nc1NS(=O)(=O)c1ccccc1 | -0.043 | -0.061 | 2.4 | -3 | 4 | -1 | x | x
Cn1c(=O)[nH]c2cc(Cl)cnc21 | 9.1* | 0.057 | -0.36 | x | x | x | 34 | -5.4
Cc1cc(C)c2nc(N3CCC(C(=O)N4CCN(c5ncccn5)CC4)CC3)sc2c1 | -0.73 | 0.72 | -0.06 | 4 | 5 | 2.3 | x | x
COc1ccc(NC(=O)Nc2ccc3c(c2)N(C)C(=O)CS3)cc1OC | 3.1* | -1.5 | 0.62 | 3 | 9 | -3.9 | u | -28
COc1ccc(-c2noc(Cc3cccs3)n2)cc1 | 5.3* | 0.33 | 0.41 | -13 | 13 | -0.5 | -17 | u
Cc1ccc(-c2nc3ccccn3c2NCc2ccc3c(c2)OCO3)cc1 | x | x | 0.5 | x | x | x | x | x
CC(NC(=O)C1CCCCC1)C(c1cccs1)N1CCOCC1 (stereo not given) | 0.06 | 0.16 | 0.95 | 2 | 5 | x | x | x
Cc1ccc(S(=O)(=O)n2nc(-c3ccc(Cl)cc3)nc2NCc2ccco2)cc1 | 26* | -0.38 | 1.2 | -6 | 9 | 0.034 | -9.4 | -30
COC(=O)CCC(=O)Nc1ccc(NC(C)=O)cc1 | 5.5* | -1.9 | 0.23 | 1 | -2 | -0.84 | -8.9 | -31
O=C(CCCn1c(=S)[nH]c2cc3c(cc2c1=O)OCO3)N1CCN(c2ccccc2)CC1 | 3.2* | -0.62 | -0.79 | -20 | 16 | 0.029 | u | -60
O=C(c1ccc(Cl)cc1)c1ccccc1C(=O)N1CCOCC1 | 0.29 | 0.76 | 0.015 | 4 | -1 | -0.45 | x | x
Cc1cc(NC(=O)Cn2nc(C(F)(F)F)c3c2CCC3)no1 | x | x | -0.82 | 12 | 5 | 0.39 | x | x
Cc1ccc(C(=O)OCc2nnc(-c3ccccc3)o2)o1 | 0.67 | -2.4 | 0.12 | 8 | 1 | 0.72 | x | x
NC(=O)C1CCN(C(=O)c2cc3n(n2)C(C(F)(F)F)CC(c2ccco2)N3)CC1 (stereo not given) | 0.23 | -0.32 | -0.91 | 11 | 9 | -0.029 | x | x
C=CCc1ccccc1OCC(O)CN1CCN(Cc2ccc3c(c2)OCO3)CC1 (stereo not given) | 6.9* | -5.4* | 0.64 | -4 | 8 | -5.8* | 9.5 | -22
Cc1csc(NC(=O)c2sc3nc(-c4cccs4)ccc3c2N)n1 | 54* | -1.3 | -0.51 | 6 | -1 | -2.8* | u | u
Cc1nc2sccn2c1-c1csc(NCc2ccccc2)n1 | 8.3* | -1.6 | 1.1 | -3 | 0 | -1.7 | -10 | u
O=C(OCc1nnc(-c2ccccc2)o1)c1ccc2ccccc2n1 | 0.67 | -0.22 | -0.024 | 1 | 2 | 1 | x | x
Cn1c(C(=O)NCc2cccs2)cc2oc3ccccc3c21 | 0.58 | 0.32 | x | 4 | -8 | -0.86 | x | x
CCOC(=O)/C(C(N)=NCCO)=C(/O)c1ccccc1 | -0.4 | 0.88 | 0.033 | 10 | -5 | 0.25 | x | x
Cc1ccc(F)cc1NC(=O)c1cccc2nccnc12 | -0.5 | 0.12 | -0.91 | -3 | 4 | 0.43 | x | x
COc1ccc(CCNS(=O)(=O)c2ccc3c(c2)OCCO3)cc1 | -1.1 | 0.084 | 0.18 | 9 | -16 | 0.95 | x | x
Cc1c(C(=O)OCC(=O)c2c(N)n(CC(C)C)c(=O)n(C)c2=O)oc2ccccc12 | x | x | 0.77 | 4 | -1 | x | x | x
CN(C)CCNC(=S)Nc1cccc(Cl)c1 | x | x | 1.4 | x | x | x | x | x
